Data taken from PubChem BioAssay (EPA / NIEHS).
Values joined by “and” are separate entries in the source; they are usually repeats but may differ in a detail not shown here. Equal entries are not always repeated. More than one record can exist for a structure, and the calls need not agree. Active and inactive are the calls of the source. Rule for the calls: active = hit-call score of the fitted dose curve at least 0.9, where 1 is the maximum; inactive = score below 0.9.

Experiments:
[1] = BSK_hDFCGF_SRB: Viability Assessment in the BioMAP Diversity Plus: hDFCGF Assay (AID 2283061); settings: primary human foreskin fibroblasts;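 note: cells exposed to compound for 24 h before the read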
Procedure, shortened: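 Readout is SRB absorbance at 560 nm, reflecting total protein in parallel cultures of human foreskin fibroblasts harvested 24 h after chemical dosing. Activity was fitted bidirectionally relative to DMSO.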

[2] = read-out: TIMP metallopeptidase inhibitor 1 (TIMP1), TIMP1 (gene 7076); assay: BSK_hDFCGF_TIMP1: BioMAP Diversity Plus: hDFCGF Assay for TIMP metallopeptidase inhibitor 1 (TIMP1) Biomarker Activity (AID 2283062); settings: primary human foreskin fibroblasts; actives raise or lower the signal
Procedure, shortened: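 Human skin fibroblasts (primary), hDFCGF system; compound exposure 24 h; TIMP-1 by ELISA; bidirectional fit vs DMSO negative control; overt cytotoxicity by SRB in parallel wells.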

[3] = read-out: Monokine induced gamma interferon (MIG), CXCL9 (gene 4283); assay: BSK_hDFCGF_MIG: BioMAP Diversity Plus: hDFCGF Assay for Monokine induced gamma interferon (MIG) Biomarker Activity (AID 2283063); settings: primary human foreskin fibroblasts; actives raise or lower the signal
Procedure, shortened: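 Chemicals were added to primary human foreskin fibroblast cultures, which were sampled 24 h later. MIG levels were then quantified by ELISA and responses fitted in both directions relative to DMSO.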

[4] = read-out: Matrix Metallopeptidase 1 (MMP1), MMP1 (gene 4312); assay: BSK_hDFCGF_MMP1: BioMAP Diversity Plus: hDFCGF Assay for Matrix Metallopeptidase 1 (MMP1) Biomarker Activity (AID 2283064); settings: primary human foreskin fibroblasts; actives raise or lower the signal
Procedure, shortened: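 Primary human foreskin fibroblasts in the hDFCGF system were dosed with test chemical, and MMP1 was measured by ELISA 24 h later. Values come from bidirectional curve fitting against the DMSO baseline.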

[5] = read-out: Vascular cell adhesion molecule 1 (VCAM1), VCAM1 (gene 7412); assay: BSK_hDFCGF_VCAM1: BioMAP Diversity Plus: hDFCGF Assay for Vascular cell adhesion molecule 1 (VCAM1) Biomarker Activity (AID 2283065); settings: primary human foreskin fibroblasts; actives raise or lower the signal;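 for AC50: VCAM-1 protein level quantified by ELISA after 24 h chemical exposure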
Procedure, shortened: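 Human foreskin fibroblast primary cells, chemical exposure 24 h; VCAM-1 by ELISA; bidirectional fit, DMSO = negative control/baseline.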

[6] = read-out: Plasminogen activator inhibitor-1 (PAI1), SERPINE1 (gene 5054); assay: BSK_hDFCGF_PAI1: BioMAP Diversity Plus: hDFCGF Assay for Plasminogen activator inhibitor-1 (PAI1) Biomarker Activity (AID 2283066); settings: primary human foreskin fibroblasts; actives raise or lower the signal
Procedure, shortened: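 Human foreskin fibroblasts in the hDFCGF system were dosed with compound for 24 h; PAI-1 was quantified by ELISA. Bidirectional curve fitting used DMSO as negative control and baseline.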

[7] = read-out: Intercellular Adhesion Molecule 1 (ICAM1), ICAM1 (gene 3383); assay: BSK_KF3CT_ICAM1: BioMAP Diversity Plus: KF3CT Assay for Intercellular Adhesion Molecule 1 (ICAM1) Biomarker Activity (AID 2283067); settings: primary human keratinocytes with fibroblasts; actives raise or lower the signal
Procedure, shortened: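 ICAM-1 levels are measured by ELISA 24 h after dosing a primary human co-culture of keratinocytes and foreskin fibroblasts. Activity in either direction is fitted relative to DMSO vehicle.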

[8] = read-out: Interferon-gamma inducible Protein 10 (IP10), CXCL10 (gene 3627); assay: BSK_KF3CT_IP10: BioMAP Diversity Plus: KF3CT Assay for Interferon-gamma inducible Protein 10 (IP10) Biomarker Activity (AID 2283068); settings: primary human keratinocytes with fibroblasts; actives raise or lower the signal
Procedure, shortened: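 In a primary skin co-culture of keratinocytes and fibroblasts, IP-10 is quantified by ELISA at 24 h after dosing. SRB staining of parallel wells monitors overt toxicity. Curves are fitted both directions against DMSO.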

[9] = BSK_KF3CT_SRB: Viability Assessment in the BioMAP Diversity Plus: KF3CT Assay (AID 2283069); settings: primary human keratinocytes with fibroblasts;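 note: total protein by sulforhodamine B staining as a cytotoxicity measure; read 24 h after compound addition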
Procedure, shortened: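 Human primary keratinocyte plus foreskin fibroblast co-culture exposed to chemicals for 24 h. Total protein measured by 0.1% sulforhodamine B staining after 10% TCA fixation, read at 560 nm; bidirectional fitting versus DMSO baseline.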

[10] = read-out: Interleukin-1 alpha (IL1a), IL1A (gene 3552); assay: BSK_KF3CT_IL1a: BioMAP Diversity Plus: KF3CT Assay for Interleukin-1 alpha (IL1a) Biomarker Activity (AID 2283070); settings: primary human keratinocytes with fibroblasts; actives raise or lower the signal
Procedure, shortened: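 Human keratinocyte plus foreskin fibroblast primary co-culture, sampled 24 h after chemical dosing. IL-1a measured by ELISA; responses fitted bidirectionally against DMSO baseline (negative control), so gain or loss of signal both count.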

[11] = read-out: TIMP metallopeptidase inhibitor 2 (TIMP2), TIMP2 (gene 7077); assay: BSK_KF3CT_TIMP2: BioMAP Diversity Plus: KF3CT Assay for TIMP metallopeptidase inhibitor 2 (TIMP2) Biomarker Activity (AID 2283071); settings: primary human keratinocytes with fibroblasts; actives raise or lower the signal
Procedure, shortened: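 Human primary keratinocyte/foreskin fibroblast co-culture dosed with chemical and sampled at 24 h. TIMP-2 levels quantified by ELISA; bidirectional fitting against DMSO negative control as baseline.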

[12] = read-out: Transforming growth factor beta 1 (TGFb1), TGFB1 (gene 7040); assay: BSK_KF3CT_TGFb1: BioMAP Diversity Plus: KF3CT Assay for Transforming growth factor beta 1 (TGFb1) Biomarker Activity (AID 2283072); settings: primary human keratinocytes with fibroblasts; actives raise or lower the signal
Procedure, shortened: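 Human keratinocyte plus foreskin fibroblast primary co-culture, dosed with chemical for 24 h. TGF-b1 quantified by ELISA. Activity fitted bidirectionally against DMSO negative control as baseline.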

[13] = read-out: C-C motif chemokine 2 (Homo sapiens) (UniProt P13500); assay: BSK_KF3CT_MCP1: BioMAP Diversity Plus: KF3CT Assay for Monocyte Chemoattractant Protein 1 (MCP1/CCL2) Biomarker Activity (AID 2283073); settings: primary human keratinocytes with fibroblasts; actives raise or lower the signal
Procedure, shortened: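 ELISA readout of MCP-1 after 24 h chemical dosing of a human skin primary co-culture of keratinocytes and foreskin fibroblasts. Activity was fitted in both directions against DMSO.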

[14] = read-out: Matrix Metallopeptidase 9 (MMP9), MMP9 (gene 4318); assay: BSK_KF3CT_MMP9: BioMAP Diversity Plus: KF3CT Assay for Matrix Metallopeptidase 9 (MMP9) Biomarker Activity (AID 2283074); settings: primary human keratinocytes with fibroblasts; actives raise or lower the signal;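 for AC50: MMP9 protein level quantified by ELISA in the co-culture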
Procedure, shortened: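 Keratinocyte plus foreskin fibroblast human primary skin co-culture was dosed with chemical and MMP-9 was quantified by ELISA 24 h later. Bidirectional curve fitting used DMSO as negative control and activity baseline.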

[15] = read-out: urokinase plasminogen activator (uPA), PLAU (gene 5328); assay: BSK_KF3CT_uPA: BioMAP Diversity Plus: KF3CT Assay for urokinase plasminogen activator (uPA) Biomarker Activity (AID 2283075); settings: primary human keratinocytes with fibroblasts; actives raise or lower the signal
Procedure, shortened: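 Human keratinocyte plus foreskin fibroblast primary co-culture exposed to chemical for 24 h. uPA levels were quantified by ELISA, and activity was fitted bidirectionally against a DMSO negative-control baseline.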

CD40, CD40 (gene 958) = assay: BSK_LPS_CD40: BioMAP Diversity Plus: LPS Assay for CD40 Biomarker Activity (AID 2283076); settings: primary human HUVEC with PBMC; actives raise or lower the signal
Procedure, shortened: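 Cells were dosed, incubated 24 h, then assayed for CD40 by ELISA. Gain or loss of signal was analysed relative to DMSO controls. The culture paired human umbilical vein endothelium with peripheral blood mononuclear cells.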

[16] = read-out: E-selectin (Homo sapiens) (UniProt P16581); assay: BSK_LPS_Eselectin: BioMAP Diversity Plus: LPS Assay for Eselectin Biomarker Activity (AID 2283077); settings: primary human HUVEC with PBMC; actives raise or lower the signal
Procedure, shortened: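 Primary human vascular co-culture (endothelium plus PBMC) was dosed with chemical, then E-selectin quantified by ELISA at 24 h. Endpoint values derive from bidirectional curve fitting relative to DMSO.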

[17] = read-out: Interleukin-8 (IL8), CXCL8 (gene 3576); assay: BSK_LPS_IL8: BioMAP Diversity Plus: LPS Assay for Interleukin-8 (IL8) Biomarker Activity (AID 2283078); settings: primary human HUVEC with PBMC; actives raise or lower the signal
Procedure, shortened: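 Readout is IL-8 by ELISA, taken 24 h after compounds were added to LPS-stimulated endothelial/PBMC co-cultures. Both increases and decreases relative to DMSO control were scored through bidirectional fitting.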

[18] = BSK_LPS_SRB: Viability Assessment in the BioMAP Diversity Plus: LPS Assay (AID 2283079); settings: primary human HUVEC with PBMC;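 note: total protein by sulforhodamine B absorbance as a cytotoxicity measure; measured one day after compound addition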
Procedure, shortened: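 Readout is SRB absorbance at 560 nm (0.1% stain, TCA-fixed parallel cultures) as a total-protein cytotoxicity measure. Cells: primary human umbilical vein endothelium plus peripheral blood mononuclear cells, 24 h after chemical exposure; DMSO served as baseline.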

[19] = read-out: Interleukin-1 alpha (IL1a), IL1A (gene 3552); assay: BSK_LPS_IL1a: BioMAP Diversity Plus: LPS Assay for Interleukin-1 alpha (IL1a) Biomarker Activity (AID 2283080); settings: primary human HUVEC with PBMC; actives raise or lower the signal
Procedure, shortened: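 ELISA read-out of IL-1 alpha from a human primary vascular co-culture (endothelium plus PBMC) under LPS, sampled 24 hours post-dosing. Activity was fitted in both directions relative to DMSO controls.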

Measured: AC50

Sequence of E-selectin (Homo sapiens) (P16581 whole entry, looked up): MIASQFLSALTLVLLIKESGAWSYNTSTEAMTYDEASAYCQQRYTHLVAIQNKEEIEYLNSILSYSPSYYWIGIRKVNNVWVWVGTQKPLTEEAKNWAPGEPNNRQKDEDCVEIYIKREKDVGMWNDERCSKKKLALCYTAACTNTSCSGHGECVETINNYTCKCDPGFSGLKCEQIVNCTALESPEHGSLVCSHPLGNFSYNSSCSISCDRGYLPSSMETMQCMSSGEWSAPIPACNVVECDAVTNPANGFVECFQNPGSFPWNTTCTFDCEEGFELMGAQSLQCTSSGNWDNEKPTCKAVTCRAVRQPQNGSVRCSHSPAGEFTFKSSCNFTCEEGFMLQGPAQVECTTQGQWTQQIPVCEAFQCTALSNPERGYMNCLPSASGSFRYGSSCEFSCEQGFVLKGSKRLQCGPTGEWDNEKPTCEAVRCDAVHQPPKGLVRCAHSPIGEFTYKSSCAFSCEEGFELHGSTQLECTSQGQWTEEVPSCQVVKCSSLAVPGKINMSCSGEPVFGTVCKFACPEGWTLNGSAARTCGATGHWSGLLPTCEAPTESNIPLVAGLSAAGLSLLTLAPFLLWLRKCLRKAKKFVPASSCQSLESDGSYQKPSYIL

CC(=O)CC(C)(C)O
inactive: all assays above

C[C@@H]1C[C@H]2[C@@H]3CCC4=CC(=O)C=C[C@]4(C)[C@@]3(F)[C@@H](O)C[C@]2(C)[C@@]1(O)C(=O)COP(=O)(O)O
active: [1] 3.28 µM | [2] 2.65 µM | [4] 1.42 µM and 386 nM | [5] 8.68 µM
inactive: [1] | [2] | [3] | [4] | [5] | [6] | [7] | [8] | [9] | [10] | [11] | [12] | [13] | [14] | [15] | CD40, CD40 (gene 958) | [16] | [17] | [18] | [19]

CCCCC(CC)COC(=O)CCCCC(=O)OCC(CC)CCCC (centres undefined)
inactive: all assays above

N#C[C@@H]1CC(F)(F)CN1C(=O)CNC1CC2CCC(C1)N2c1ncccn1 (some centres undefined)
active: CD40, CD40 (gene 958) 4.2 µM
inactive: all other assays above

NC(=O)N1C(=O)C(C(=O)c2cc(Cl)cs2)c2cc(F)c(Cl)cc21 (centres undefined)
active: [1] 5.47 µM | [2] 5.17 µM | [3] 12.7 µM | [4] 10.3 µM | [5] 5.54 µM | [6] 1.71 µM | [7] 12.4 µM | [8] 8.07 µM | [9] 6.16 µM | [10] 12.9 µM | [11] 11.2 µM | [12] 7.48 µM | [14] 4.33 µM | [15] 12.5 µM | CD40, CD40 (gene 958) 17.7 µM | [16] 1.47 µM | [18] 20 µM | [19] 20 µM
inactive: [13] | [17]

CCCCC(CC)COC(=O)CCCCC(=O)OCc1ccccc1 (centres undefined)
inactive: all assays above

CCCOc1sc(C(=O)N2CCC(c3cc(CN)ccc3F)CC2)c(C)c1Br
active: [1] 6.53 µM | [2] 10.6 µM | [3] 9.21 µM | [4] 10.3 µM | [5] 9.91 µM | [6] 6.22 µM | [7] 10.6 µM | [8] 7.07 µM | [9] 5.28 µM | [10] 10.6 µM | [11] 9.6 µM | [12] 8.97 µM | [13] 9.27 µM | [14] 5.74 µM | [15] 10.2 µM | CD40, CD40 (gene 958) 7.91 µM | [16] 11.1 µM | [17] 13.6 µM | [18] 5.93 µM | [19] 8.61 µM

Cc1cc(CCN2CCN(c3nsc4ccccc34)CC2)cc2c1NC(=O)CC2(C)C
active: [1] 13.4 µM | [2] 9.33 µM | [3] 10.9 µM | [4] 8.43 µM | [5] 5.57 µM | [6] 14.6 µM | [7] 29.6 µM | [8] 33.4 µM | [9] 11.7 µM | [10] 26.6 µM | [11] 20 µM | [12] 13.2 µM | [13] 28.8 µM | [14] 16.5 µM | [15] 13.4 µM | CD40, CD40 (gene 958) 14.3 µM | [16] 30 µM | [17] 19.5 µM | [18] 32.8 µM | [19] 10.3 µM

COCC(C)O (centres undefined)
inactive: all assays above

CCC(C)(C)C1CCC(O)CC1 (centres undefined)
active: [8] 32.8 µM
inactive: all other assays above

CC(C)CCCCCCOC(=O)CCCCC(=O)OCCCCCCC(C)C
inactive: all assays above
